# Inconclusive results are not listed. Entries that show only a call come without a potency. Calls of active or inactive are those of the source. The call rests on the fitted dose curve; in most records, active means well fitted cell-killing curve with a large enough effect; inconclusive means small, poorly fitted or top-dose-only effect; inactive means flat fitted curve, though single readings scatter.
# Assay: Cell Viability - LYMP2-015 (AID 971); further: nearly all actives have a fitted effect of over 55% in size
# Settings: LYMP2-015 lymphoblastoid cell viability; series mostly up to 92.2 µM
# From the text: NIH Chemical Genomics Center [NCGC]
# NIH Molecular Libraries Screening Centers Network [MLSCN]
# National Institutes of Environmental Health Sciences [NIEHS]
# National Toxicology Program [NTP]
# We have developed a 1536-well cell-based assay for quantitative high throughput screening (qHTS) against a number of cell lines to determine in vitro cytotoxicity of small molecules. This particular assay uses a human lymphoblastoid cell line (LYMP2-015) purchased from Coriell Institute for Medical Research.
# NCGC Assay Protocol Summary:
# The CellTiter-Glo luminescent cell viability assay (Promega) is a homogeneous method to measure the number of viable cells in culture. The end point readout of this assay is based on quantitation of intracellular ATP, an indicator of metabolic activity, using the luciferase reaction. Luciferase catalyzes the oxidation of beetle Luciferin to oxyluciferin and light in the presence of ATP. The luminescent signal is proportional to amount of ATP present.
# Using the CellTiter-Glo luminescent cell viability assay, the amount of cellular ATP was measured in the lymphoblastoid cell line with complete culture medium following compound treatment for 24 hours. The assay was performed in opaque white Kalypsys 1536-well plates. In the screen, tetraoctylammonium bromide was used as positive control. Library compounds were measured for their ability to cause acute toxicity in the cell line, as reflected by a decrease in intracellular ATP levels, in a concentration-dependent manner. […] AC50 values were determined from concentration-response data modeled with the standard Hill equation.
# qHTS protocol for CellTiter Glo lymphoblastoid cellular assay
# [Step] [Parameter] [Value] [Description]
# 1. Reagent; 5 uL; 2500 lymphoblastoid cells/well
# 2. Time; 5 hr; 37 C incubation
# 4. Controls; 23 nL; Tetraoctylammonium bromide 6.4pM to 92 uM
# 5. Time; 24 hr; 37 C incubation
# 6. Reagent; 5 uL; CellTiter Glo reagent
# 7. Time; 30 min; Room Temperature
# 8. Detection; Luminescence; Viewlux plate reader
# Keywords: cell viability, cytotoxicity, lymphoblastoid cell line, luminescence, NTPHTS, NTPHTS_NCGC, NIEHS, DSSTox, MLSMR, MLSCN, NIH Roadmap, qHTS, NCGC
# Potency means the concentration at half of the fitted maximal effect.
row,SMILES,Potency
1,Oc1ccc(Cl)cc1Cl,inactive
2,C=CC(C)=O,inactive
3,C[C@H]1CCCC(=O)CCC/C=C/c2cc(O)cc(O)c2C(=O)O1,inactive
4,CC(=O)[O-].CC(=O)[O-].O.O.O.[Pb+2],inactive
5,Nc1ccccc1Cl,inactive
6,C/C=C/c1ccc2c(c1)OCO2,inactive
7,CN=C=S,inactive
8,Cc1ccc(O)c(C)c1,inactive
9,C=C(Cl)Cl,inactive
10,C=C(C)C#N,inactive
11,ClC(Cl)=C(Cl)C(Cl)=C(Cl)Cl,inactive
12,[O-][Br+2]([O-])O,inactive
13,C=CCc1ccc2c(c1)OCO2,inactive
14,c1ccc(OP(Oc2ccccc2)Oc2ccccc2)cc1,inactive
15,C[C@]12CC[C@H]3[C@@H](CCC4=CC(=O)CC[C@@]43C)[C@@H]1CC[C@@H]2O,inactive
16,Clc1nc(Cl)nc(Nc2ccccc2Cl)n1,inactive
17,CCNc1nc(Cl)nc(NC(C)C)n1,inactive
18,Clc1cc(Cl)c(-c2cc(Cl)c(Cl)cc2Cl)cc1Cl,inactive
19,CCN(CC)c1ccccc1,inactive
20,O=C=NC1CCCCC1,inactive

row,SMILES,Potency
1,C=CCOC(C)=O,inactive
2,CCOP(=S)(OCC)SCSC(C)(C)C,inactive
3,ClCBr,inactive
4,CCc1cccc(CC)c1N(COC)C(=O)CCl,50.1 µM (active)
5,CCC[CH2][Sn]([Cl])([Cl])[Cl],inactive
6,C=CC(=O)OCC,inactive
7,CCSC(=O)Cl,inactive
8,C=CC1CC=CCC1 (stereo not given),inactive
9,O=S1OCC2C(CO1)C1(Cl)C(Cl)=C(Cl)C2(Cl)C1(Cl)Cl (stereo not given),inactive
10,COP(=S)(OC)Oc1ccc([N+](=O)[O-])cc1,inactive
11,N#CCCCl,inactive
12,OCC1CO1 (stereo not given),inactive
13,CCCCOC(=O)c1ccccc1C(=O)OCCCC,inactive
14,Cc1cccc([N+](=O)[O-])c1,inactive
15,C=C(C)C(=O)OCC1CO1 (stereo not given),inactive
16,C=CC(=C)C,inactive
17,Cc1cccc(C#N)c1,inactive
18,COc1ccc(N)cc1,inactive
19,Nc1c(Cl)c(Cl)nc(C(=O)O)c1Cl,inactive
20,COc1ccc(C=O)cc1OC,inactive

# — PubChem BioAssay (NCATS)
